Experimental data as given in PubChem BioAssay (NCATS).
Values joined by “and” are separate entries in the source; they are usually repeats but may differ in a detail not shown here. Identical values can stand only once. Values without a mark were called inactive. Records with an inconclusive call do not appear. Where a call stands in place of a potency, no number is given. Active and inactive are the calls of the source. Unless noted, calls follow the shape of the dose curve; as a rule, active = well fitted curve in the direction sought with a large enough effect; inconclusive = small, poorly fitted or top-dose-only effect, or another doubt; inactive = no such curve, though single readings can be large; an effect the other way counts as inactive or inconclusive.

How the values were obtained:
[1] = target: Thyroid hormone receptor beta (Homo sapiens) (UniProt P10828); experiment: qHTS assay for small molecule agonists of thyroid hormone receptor beta signaling (AID 588545; calls by dose curve)
In short: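 HEK 293 TR-UAS-bla; agonist mode; 18 hrs, 37 C; CCF4, ex 405/em 460 and 530 nm; norm. T3 10 nM = 100%, DMSO = 0%; Hill fit → EC50, efficacy.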

[2] = qHTS assay for environmental chemicals that activate the Aryl hydrocarbon Receptor (AhR) signaling pathway (AID 651777); details: 1A2-DRE human hepatoma cells, luciferase, 24 h; activation: active compounds read high; also: nearly all actives have a fitted effect of over 15% in size
In short: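 Induction of CYP1A2 transcription through AhR is detected by luciferase in 1A2-DRE hepatoma cells. Compounds or DMSO act for 24 hr at 37 C before a 30 min One-Glo step at room temperature.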

[3] = target: Nuclear receptor subfamily 1 group I member 2 (Rattus norvegicus) (UniProt Q9R1A7); experiment: qHTS assay for small molecule activators of the rat pregnane X receptor (rPXR) signaling pathway (AID 651751; call rule not given here); details: rPXR reporter cells, luciferase (One-Glo), 24 h
[4] = Cell Viability - LYMP2-001 (AID 921); also: nearly all actives have a fitted effect of over 70% in size; also: potency is read from the fitted curve at half-maximal effect
In short: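 A lymphoblastoid cell line of human origin was treated with library compounds across a concentration series for 24 hours, and viable cell number was estimated from ATP-driven luciferase light output. Hill modeling gave AC50.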

[5] = Cell Viability - LYMP2-005 (AID 967); also: potency is read from the fitted curve at half-maximal effect
In short: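 Luciferase-based ATP quantitation served as the viability measure in human lymphoblastoid LYMP2-005 cells exposed to test compounds for 24 h at 37 C in complete culture medium. Potency (AC50) was obtained by fitting concentration-response curves with the Hill equation.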

[6] = Cell Viability - LYMP2-015 (AID 971); also: nearly all actives have a fitted effect of over 55% in size; also: potency is read from the fitted curve at half-maximal effect
In short: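 Acute toxicity was scored as a concentration-dependent drop in intracellular ATP in lymphoblastoid cells after 24 hr compound exposure in complete medium. Detection used CellTiter-Glo luciferase luminescence.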

[7] = Cell Viability - LYMP2-019 (AID 973); also: nearly all actives have a fitted effect of over 55% in size; also: potency is read from the fitted curve at half-maximal effect
In short: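 Cells plated at 2500/well and allowed 5 hr at 37 C before compound addition. After 24 hr incubation, CellTiter-Glo reagent was added, plates sat 30 min at room temperature, and luminescence was recorded.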

[8] = Cell Viability - LYMP2-002 (AID 977); also: potency is read from the fitted curve at half-maximal effect
In short: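 Luminescent ATP readout (CellTiter-Glo, 30 min room temperature) after 24 h compound exposure at 37 C of a human lymphoblastoid line, 2500 cells/well. AC50 values derived by standard Hill fitting of qHTS concentration-response data.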

[9] = Cell Viability - LYMP2-008 (AID 980); also: nearly all actives have a fitted effect of over 60% in size; also: potency is read from the fitted curve at half-maximal effect
In short: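 Acute cytotoxicity is scored as concentration-dependent loss of cellular ATP in a human lymphoblastoid line after 24 hr treatment at 37 C. ATP is quantified by luciferase luminescence.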

[10] = Cell Viability - LYMP2-016 (AID 984); also: nearly all actives have a fitted effect of over 55% in size; also: potency is read from the fitted curve at half-maximal effect
In short: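 Concentration-dependent ATP depletion measured in LYMP2-016 lymphoblastoid cells, 24 h, 37 C; luciferase-based luminescent detection; Hill-equation AC50.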

[11] = Cell Viability - LYMP2-018 (AID 985);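 also: compound exposure lasted 24 hr at 37 °C; nearly all actives have a fitted effect of over 50% in size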; also: potency is read from the fitted curve at half-maximal effect
In short: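 Acute cytotoxicity is scored as a concentration-dependent drop in intracellular ATP after 24 hr exposure of the lymphoblastoid line in complete culture medium, measured by luciferase luminescence. Potency is expressed as AC50 from Hill modelling.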

[12] = Cell Viability - LYMP2-020 (AID 986); also: nearly all actives have a fitted effect of over 55% in size; also: potency is read from the fitted curve at half-maximal effect
In short: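 Acute cytotoxicity in a human lymphoblastoid line is scored as a concentration-dependent fall in cellular ATP after 24 hr at 37 C in complete medium. The positive control is tetraoctylammonium bromide, and potency is given as Hill-fit AC50.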

[13] = Cell Viability - LYMP2-022 (AID 987); also: nearly all actives have a fitted effect of over 55% in size; also: potency is read from the fitted curve at half-maximal effect
In short: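 Acute toxicity in a human lymphoblastoid line is scored as decreased intracellular ATP after 24 hr compound treatment at 37 C. ATP is measured by CellTiter-Glo luminescence; curves are fitted with the Hill equation to give AC50.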

[14] = Cell Viability - LYMP2-024 (AID 988); also: nearly all actives have a fitted effect of over 60% in size; also: potency is read from the fitted curve at half-maximal effect
In short: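 Acute toxicity is measured as concentration-dependent loss of intracellular ATP in a human lymphoblastoid line treated 24 hours at 37 C. Luciferase luminescence quantifies ATP; AC50 values come from standard Hill-equation modelling.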

[15] = target: Nuclear receptor ROR-gamma (Homo sapiens) (UniProt P51449); experiment: qHTS assay for small molecule antagonists of the retinoid-related orphan receptor gamma (ROR-gamma) signaling pathway (AID 651802); also: nearly all actives have a fitted effect of over 60% in size; also: potency is read from the fitted curve at half-maximal effect
In short: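 Antagonism is scored as a fall in luminescence from a RORE-luciferase reporter in CHO cells expressing ROR under a TET-inducible promoter, measured 16hr after doxycycline induction in the presence of compound.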

[16] = qHTS assay for small molecule agonists of the antioxidant response element (ARE) signaling pathway measured by Nrf2-dependant transcriptional activity (AID 720636; active = well fitted curve in the direction sought with a large enough effect in the repeat runs; an effect the other way counts as inactive or inconclusive;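 also: HepG2 cells with an ARE-driven luciferase reporter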)
In short: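 We exposed ARE-luc HepG2 cells, seeded in assay medium with 1% dialyzed FBS and allowed 6 hr to adhere, to test compounds overnight (16 hr, 37 C) before measuring luciferase with ONE-Glo.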

[17] = qHTS assay for small molecule antagonists of the retinoid-related orphan receptor gamma (ROR-gamma) signaling pathway - cell viability counter screen (AID 720652; active = well fitted curve in the direction sought with a large enough effect in the repeat runs; an effect the other way counts as inactive or inconclusive;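 also: compound exposure lasted 16 hr before ATP read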; also: potency is read from the fitted curve at half-maximal effect)
In short: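 Cytotoxicity is quantified via intracellular ATP (CellTiter-Glo luminescence) in doxycycline-induced CHO ROR response element-luciferase reporter cells treated with compound for 16 hr at 37 C, 5% CO2.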

[18] = MultiTox-Fluor Cytotoxicity Assay - LYMP1-002 - Dead Cells (AID 960); also: nearly all actives have a fitted effect of over 60% in size; also: potency is read from the fitted curve at half-maximal effect
In short: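 Acute cytotoxicity in a human lymphoblastoid line is scored as rising dead-cell protease signal after 16 hr exposure at 37 C, measured fluorometrically (485/520).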

[19] = qHTS assay for small molecule disruptors of the mitochondrial membrane potential - 1 hr assay (AID 651754; calls by dose curve; also: nearly all actives have a fitted effect of over 35% in size)
In short: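 Steps: seed HepG2 cells and let attach overnight; pin-transfer compound or vehicle; incubate 1 hr at 37C; add Mito-MPS dye for 30 min; read two-channel fluorescence for monomer and aggregate forms.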

Chain of Nuclear receptor ROR-gamma (Homo sapiens) (P51449 whole entry, looked up): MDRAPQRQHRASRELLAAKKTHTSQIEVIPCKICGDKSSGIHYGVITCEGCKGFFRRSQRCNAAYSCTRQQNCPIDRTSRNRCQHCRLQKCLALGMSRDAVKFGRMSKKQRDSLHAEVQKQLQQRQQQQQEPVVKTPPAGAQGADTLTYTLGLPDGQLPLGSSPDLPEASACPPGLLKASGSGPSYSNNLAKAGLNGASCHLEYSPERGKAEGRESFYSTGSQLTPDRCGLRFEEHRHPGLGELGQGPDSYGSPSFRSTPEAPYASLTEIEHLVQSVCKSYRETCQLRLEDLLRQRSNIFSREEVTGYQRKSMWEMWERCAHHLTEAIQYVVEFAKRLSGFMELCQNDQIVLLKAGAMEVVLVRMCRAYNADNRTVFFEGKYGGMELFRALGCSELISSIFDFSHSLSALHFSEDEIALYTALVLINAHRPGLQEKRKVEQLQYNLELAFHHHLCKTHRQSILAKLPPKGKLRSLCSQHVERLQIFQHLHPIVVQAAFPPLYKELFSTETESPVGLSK
Chain of Thyroid hormone receptor beta (Homo sapiens) (P10828 whole entry, looked up): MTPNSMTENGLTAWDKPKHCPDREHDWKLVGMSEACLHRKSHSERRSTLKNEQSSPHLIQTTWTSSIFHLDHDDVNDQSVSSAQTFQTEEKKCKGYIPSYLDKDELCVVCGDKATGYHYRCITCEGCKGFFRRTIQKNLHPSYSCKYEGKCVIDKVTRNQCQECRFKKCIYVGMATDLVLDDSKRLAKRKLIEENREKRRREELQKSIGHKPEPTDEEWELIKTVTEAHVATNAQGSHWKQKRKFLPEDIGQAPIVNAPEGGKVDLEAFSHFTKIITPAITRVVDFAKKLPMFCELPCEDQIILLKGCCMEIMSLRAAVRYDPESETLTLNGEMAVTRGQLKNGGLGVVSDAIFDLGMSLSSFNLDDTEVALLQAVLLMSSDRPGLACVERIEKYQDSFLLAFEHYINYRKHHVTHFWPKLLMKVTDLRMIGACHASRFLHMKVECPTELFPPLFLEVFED
Chain of Nuclear receptor subfamily 1 group I member 2 (Rattus norvegicus) (Q9R1A7 whole entry, looked up): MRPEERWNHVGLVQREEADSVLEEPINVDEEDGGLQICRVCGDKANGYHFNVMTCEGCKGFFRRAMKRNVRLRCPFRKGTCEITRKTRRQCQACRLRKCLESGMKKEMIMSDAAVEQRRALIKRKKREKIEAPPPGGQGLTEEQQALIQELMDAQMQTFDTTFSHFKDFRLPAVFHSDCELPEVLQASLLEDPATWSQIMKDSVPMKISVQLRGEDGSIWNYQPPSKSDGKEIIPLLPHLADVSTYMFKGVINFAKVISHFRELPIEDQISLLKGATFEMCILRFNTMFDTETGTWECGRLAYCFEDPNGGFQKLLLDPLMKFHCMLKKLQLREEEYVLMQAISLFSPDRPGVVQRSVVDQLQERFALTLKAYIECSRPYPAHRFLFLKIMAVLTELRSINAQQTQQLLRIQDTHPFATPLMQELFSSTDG

| Structure (SMILES) | outcome [1] | activation [2] | max response [3] | Potency [4] | Potency [5] | Potency [6] | Potency [7] | Potency [8] | Potency [9] | Potency [10] | Potency [11] | Potency [12] | Potency [13] | Potency [14] | Potency [15] | Potency [16] | Potency [17] | Potency [18] | Potency [19] |
| --- | --- | --- | --- | --- | --- | --- | --- | --- | --- | --- | --- | --- | --- | --- | --- | --- | --- | --- | --- |
| c1cc(OCC2CO2)cc(OCC2CO2)c1 (stereo not drawn) | inactive | 4% and -2.73% | -8.72% and -4.5% |  |  |  |  |  |  |  |  |  |  |  |  |  |  |  |  |
| O=C(OCC(COC(=O)c1ccccc1)(COC(=O)c1ccccc1)COC(=O)c1ccccc1)c1ccccc1 |  | -0.471% |  | inactive | inactive | inactive | inactive | inactive | inactive | inactive | inactive | inactive | inactive | inactive | inactive | inactive | inactive |  |  |
| c1ccc2c(c1)ccc1cc3c(ccc4ccccc43)cc12 |  |  |  | inactive | inactive | inactive | inactive | inactive | inactive | inactive | inactive | inactive | inactive | inactive |  |  | inactive | inactive | inactive |
| CCC(C)Nc1ccc(NC(C)CC)cc1 (stereo not drawn) | inactive | -3.51% |  | 5.01 µM (active) | 6.31 µM (active) | 3.98 µM (active) | 5.01 µM (active) | 3.98 µM (active) | 3.98 µM (active) | 5.01 µM (active) | 3.16 µM (active) | 5.01 µM (active) | 2.51 µM (active) | 2 µM (active) | 13.3 µM (active) | inactive | 8.41 µM (active) |  |  |
| CC(=O)Nc1ccc(C(=O)CCl)cc1 |  | 3.94% |  | 3.98 µM (active) |  | 5.01 µM (active) | 5.01 µM (active) | 7.94 µM (active) | 6.31 µM (active) | 7.94 µM (active) | 7.94 µM (active) | 5.01 µM (active) | 3.98 µM (active) | 3.16 µM (active) | 9.44 µM (active) |  | 18.8 µM (active) | 15.8 µM (active) | inactive |
